Among the data in PubChem BioAssay (NCI) are growth values, retold here.

The structures appear in SMILES notation. Compounds without any hit were thinned out: in the full panel of roughly 83,000, 20% have a hit.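 Activity criterion: percent growth below 10, measured after cells in 96-well plates were exposed to a single compound concentration for 48 hours.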 Unmarked numbers belong to inactive results. Activity calls are given as the source filed them.

Test systems include DU-145 prostate; K-562 leukemia; MALME-3M melanoma; MDA-MB-231 breast; RXF 393 renal; SF-268 CNS; SF-295 CNS; SF-539 CNS; M14 melanoma.
Test in all cases: NCI-60 one-dose screen, 48 h (100 = growth as untreated, 0 = no growth, -100 = all killed)
What all share (conditions): 10 µM unless noted

In the case of `COC(=O)[C@]12CC[C@@H](C)[C@H](C)[C@@H]1C1=CC[C@@H]3[C@@](C)(CC#N)C4=C(C[C@@]3(C)[C@]1(C)CC2)OC[C@]4(C)C=O`, the growth in the assay on DU-145 prostate was 5.07% (active); in the assay on K-562 leukemia it was 5.97% (active); in the assay on MALME-3M melanoma it was -16.9% (active); with MDA-MB-231 breast it was -8.99% (active); with RXF 393 renal, -85.1% (active); in the assay with SF-268 CNS, 3.69% (active). The growth in the assay with SF-295 CNS was -30.6% (active); in the assay with SF-539 CNS, -38.4% (active); with M14 melanoma, -1.53% (active).

`COc1ccc(/C=C/C(=O)NCCO)cc1`: the growth in the assay on DU-145 prostate is 102%; in the assay on K-562 leukemia, 95.7%; with MALME-3M melanoma, 92.3%; in the assay on MDA-MB-231 breast, 105%; with RXF 393 renal, 106%; with SF-268 CNS it was 94.3%. Further, the growth was 98.3% in the assay with SF-295 CNS, 94.9% in the assay on SF-539 CNS and 106% in the assay with M14 melanoma.

With `COC(=O)[C@]12CC[C@@H](C)[C@H](C)[C@@H]1C1=CC[C@@H]3[C@@]4(C)C[C@@H](O)[C@H](O)[C@@](C)(CO)C4=CC[C@@]3(C)[C@]1(C)CC2`, the growth in the assay on DU-145 prostate is -41.4% (active); in the assay on K-562 leukemia, -22.8% (active); in the assay with MALME-3M melanoma, -74.8% (active); in the assay on MDA-MB-231 breast it was -63.7% (active); in the assay with RXF 393 renal, -88.3% (active); with SF-268 CNS, -49.2% (active). In addition, the growth in the assay with SF-295 CNS is -83.3% (active); in the assay with SF-539 CNS it was -89.9% (active); with M14 melanoma it was -68.1% (active).

For `COc1cc2ncnc(Nc3ccc(Oc4ccnc(C)c4)c(C)c3)c2cc1NC(=O)CC1CCSS1` (stereo unspecified), the growth was -7.01% (active) in the assay with DU-145 prostate; -50.9% (active) in the assay on K-562 leukemia; -27.5% (active) in the assay with MALME-3M melanoma; -27.8% (active) with MDA-MB-231 breast; 8.74% (active) with RXF 393 renal; -53.2% (active) in the assay with SF-268 CNS. The growth in the assay on SF-295 CNS was -65.3% (active); with SF-539 CNS, 1.45% (active); in the assay on M14 melanoma, -65.1% (active).

For the compound `Oc1ccc(CCC2CCCC(CCc3ccc(OCCF)cc3)N2)cc1` (stereo unspecified), the growth in the assay with DU-145 prostate was 109%; with K-562 leukemia, 66%; in the assay with MALME-3M melanoma it was 117%; in the assay with MDA-MB-231 breast, 88.9%; with RXF 393 renal it was 84.7%; in the assay with SF-268 CNS, 99.1%. Further, the growth in the assay with SF-295 CNS is 96.4%; in the assay with SF-539 CNS, 104%; in the assay with M14 melanoma, 90.4%.

Regarding `Cc1ccc(N(CC(=O)Nc2ccc(S(=O)(=O)NC3CCN(C)CC3)cc2)S(=O)(=O)c2ccc(Cl)cc2)cc1`, the growth is 71.9% in the assay with DU-145 prostate; 19.5% in the assay with K-562 leukemia; -47.5% (active) in the assay with MALME-3M melanoma; 53.6% in the assay with MDA-MB-231 breast; 36.4% with RXF 393 renal; 68.7% with SF-268 CNS. In addition, the growth in the assay on SF-295 CNS is 101%; in the assay with SF-539 CNS it was 85.4%; with M14 melanoma it was 63%.

For the compound `O=Cc1nc2ccccc2[nH]1`, the growth is 105% in the assay on DU-145 prostate; 97.6% in the assay with K-562 leukemia; 104% in the assay with MALME-3M melanoma; 94.9% in the assay with MDA-MB-231 breast; 112% in the assay with RXF 393 renal; 104% in the assay on SF-268 CNS. Also, the growth with SF-295 CNS was 101%; with SF-539 CNS, 97.5%; in the assay on M14 melanoma, 90.9%.

Turning to `COc1ccc2c3c(c4ccccc4cc13)C(=O)N(CCN(C)CCN)C2=O`, the growth with DU-145 prostate is -86.6% (active); with K-562 leukemia, -68% (active); with MALME-3M melanoma, -75.7% (active); in the assay with MDA-MB-231 breast it was -72.1% (active); with RXF 393 renal it was -94.3% (active); with SF-268 CNS, -67.5% (active). Besides, the growth with SF-295 CNS is -88.9% (active); in the assay with SF-539 CNS it was -83% (active); with M14 melanoma, -83.2% (active).

As to `Cc1cc(C)c(NC(=O)c2sc3nc4c(cc3c2N)CCCC4)c(C)c1`, the growth with DU-145 prostate is 70.3%; with K-562 leukemia, 12.4%; in the assay on MALME-3M melanoma, 44.7%; in the assay with MDA-MB-231 breast, 71.8%; with RXF 393 renal, 57.9%; in the assay on SF-268 CNS, 48.8%. Moreover, the growth with SF-295 CNS was 29.2%; in the assay on SF-539 CNS, 26.9%; in the assay on M14 melanoma it was 24.5%.

In the case of `Nc1ccc(Cl)cn1`, the growth in the assay on DU-145 prostate is 106%; with K-562 leukemia, 107%; in the assay on MALME-3M melanoma, 99.7%; in the assay with MDA-MB-231 breast it was 101%; in the assay on RXF 393 renal, 113%; in the assay on SF-268 CNS, 100%. Also, the growth in the assay with SF-295 CNS was 97.3%; in the assay with SF-539 CNS, 96.4%; in the assay on M14 melanoma, 105%.

As for `COc1cccc(-c2nn(-c3ccccc3)cc2-c2ccnc(NCCCNS(=O)(=O)c3cccc(F)c3)c2)c1`, the growth is 53.6% with DU-145 prostate; 6.28% (active) in the assay on K-562 leukemia; 35.1% in the assay with MALME-3M melanoma; 5.9% (active) with MDA-MB-231 breast; 15.8% with RXF 393 renal; 46.8% in the assay with SF-268 CNS. Moreover, the figures for the growth in the assay with SF-295 CNS, in the assay with SF-539 CNS and with M14 melanoma were 7.99% (active), 51.9% and 21%, respectively.

For `O=S(=O)(NCCNc1cc(-c2cn(-c3ccccc3)nc2-c2cccc(O)c2)ccn1)c1ccc(C(F)(F)F)cc1`, the growth in the assay on DU-145 prostate was 71.8%; in the assay on K-562 leukemia it was 7.03% (active); in the assay with MALME-3M melanoma, 60.2%; with MDA-MB-231 breast it was 5.29% (active); in the assay on RXF 393 renal, 40.5%; in the assay on SF-268 CNS, 50%. The growth in the assay on SF-295 CNS is 38.6%; in the assay on SF-539 CNS, 60.1%; in the assay on M14 melanoma, 32.1%.

In the case of `O=C(CCCCCn1c2ccccc2c2c3c(c4c5ccccc5[nH]c4c21)C(=O)N(O)C3=O)N1CCOCC1`, the growth with DU-145 prostate is 69.6%; with K-562 leukemia, 33.6%; in the assay on MALME-3M melanoma, 113%; in the assay on MDA-MB-231 breast, 48.2%; with RXF 393 renal, 56%; in the assay on SF-268 CNS it was 47.4%. For the same compound, the growth in the assay with SF-295 CNS is 28.5%; in the assay with SF-539 CNS, 35.6%; in the assay on M14 melanoma, 38.6%.

As for `CCc1cccc(CC)c1NC(=O)c1sc2nc3c(cc2c1N)CCCC3`, the growth is 98.6% in the assay with DU-145 prostate; 26.6% with K-562 leukemia; 54.3% in the assay with MALME-3M melanoma; 79.5% in the assay with MDA-MB-231 breast; 81.6% in the assay on RXF 393 renal; 82.6% with SF-268 CNS. For the same compound, the growth was 45.7% in the assay with SF-295 CNS, 74.5% with SF-539 CNS and 52% with M14 melanoma.
